Data: ChEMBL document CHEMBL3988442, “University of Dundee, Small-Polar-MMV Screening Library” (2021)
The whole screen tested about 48,000 compounds, of which about 13,000 (27%) showed an effect of 50% or more. Some of the results follow.

Test system: Wolbachia pipientis
Assay: Anti-Wolbachia Cell-Based Screen
Format: functional
Design: scale not given: in the data most compounds retested in dose-response had high values
Conditions: 5 µM

| Compound | Percent Effect |
| --- | --- |
| c1ccc(-c2nc(CN3CCOC(Cn4cccn4)C3)no2)cc1 (stereo unspecified) | -5.165% |
| C[S+]([O-])c1nncn1CCCc1ccc(Cl)cc1 (stereo unspecified) | 1.023% |
| Cn1cc(-c2csc(N3CCOCC3)n2)cn1 | -6.106% |
| O=C(O)C(F)(F)F.O=C(c1ccccc1F)N1CCC2(CC1)CC(Oc1ccccn1)CO2 (stereo unspecified) | 109.1% |
| CC(C)N1CCc2[nH]nc(C(=O)N3CCCC3C)c2C1 (stereo unspecified) | -13.09% |
| Cc1cc(C(=O)N2CCN(Cn3cc(Cl)cn3)CC2)c(C)o1 | 0.3754% |
| Cn1cnnc1C1CCCN(C(=O)c2cnc3ccccc3n2)C1 (stereo unspecified) | -5.928% |
| O=C(c1ccco1)N1CCCC(c2cc(C(F)F)n3ncnc3n2)C1 (stereo unspecified) | -11.1% |
| O=C1N(CCCc2ccccc2)CCCC1(O)CNCc1ccccc1 (stereo unspecified) | -2.179% |
| c1nc(NCC2(N3CCOCC3)CCSC2)c2sccc2n1 (stereo unspecified) | -18.02% |
| Cc1nc2cc(O)nn2c(C)c1CCC(=O)N(C)Cc1ccccc1 | 86.37% |
| C1CC(CN2CC[C@@H]3O[C@@H](c4nnc(C5CC5)o4)C[C@H]3C2)CCO1 | 104.3% |
| O=C(Nc1ccc(F)c(-n2cccc2)c1)NC1(CCO)CCOCC1 | 29.93% |
| CCS(=O)(=O)NC1CCc2c(ccc(=O)n2CC2CC2)C1 (stereo unspecified) | 2.839% |
| O=C(c1cccnc1)N1CCc2c(nc(N3CCCC3)[nH]c2=O)C1 | 113.8% |
| COc1cc(N2CCN(Cc3ccc(C)o3)C(CCO)C2)nc(N)n1 (stereo unspecified) | -10.52% |
| NC(=O)C1CCN(C(=O)CCn2ccc3cc(Br)ccc32)CC1 | 25.85% |
| OCCOCCN1CCCC1c1cccc(Cl)c1 (stereo unspecified) | -3.053% |
| O=C(Cc1ccccc1Cl)NCCN1CCC(c2cccs2)CC1 | 167.3% |
| COCCO[C@@H]1C[C@H]2CN(C(=O)c3cnccn3)CCN2C1 | -15.94% |
| O=C(CN1CCCCC1Cn1cncn1)NCc1ccccn1 (stereo unspecified) | -8.236% |
| CCn1cnnc1CNC(=O)N(C)Cc1ccc2c(c1)OCCO2 | 2.42% |

| Compound | Percent Effect |
| --- | --- |
| Cc1nc(CN2CCCN(CC(=O)N(C)CCC#N)CC2)no1 | 3.648% |
| CC(C)Oc1ncc(C(=O)N2CCCC(C(=O)O)C2)cc1Cl (stereo unspecified) | -16.5% |
| COc1ccc(C2CCCN2C(=O)CCNc2ncccn2)cc1 (stereo unspecified) | 1.66% |
| Cc1nnc(CN2CCN(CCOc3ccccc3C#N)CC2)n1C | -3.944% |
| COc1c(C(=O)N2CCNC(=O)C2)cnc2c1c(C)nn2C | 124.2% |
| O=C(O)c1cc2c(nc1-c1ccncc1)CCN(Cc1ccoc1)CC2 | -1.034% |
| CCOc1ccc(S(=O)(=O)NC(=O)c2c(C)noc2C(C)C)cc1 | 3.193% |
| Cc1cc(CNc2ccc(C(=O)N3CCCC(C)C3)cc2C)no1 (stereo unspecified) | 0.152% |
| COc1cc(C(=O)NC(C)C)nc2c(C)cc(F)cc12 | 104.7% |
| CN1CCc2nc(C3CCCN(C(=O)CC(C)(C)C)C3)ncc2C1 (stereo unspecified) | 119.8% |
| CCN(Cc1cnn(C)c1)S(=O)(=O)c1ccc(NC(=O)C(C)(C)C)cc1 | -17.75% |
| CC(=O)N1CCC(c2nnc3ccc(C(=O)NCCN(C)C)cn23)C1 (stereo unspecified) | -5.924% |
| CC(C)(C)n1cc(C(=O)N2CCCN(Cc3cccs3)CC2)cn1 | -3.981% |
| Cc1cc(C)n(CC(C)CNC(=O)CCc2ccco2)n1 (stereo unspecified) | 10.87% |
| CN1CCOC[C@H]1c1nc(-c2ccc(F)cc2F)c[nH]1 | 2.014% |
| Cn1c(CN2CCOC[C@H]2c2nc(C(C)(C)C)co2)nc2ccccc21 | -2.257% |
| COC(=O)C(NC(=O)c1ccc(C)cc1C)c1cccnc1 (stereo unspecified) | 2.23% |
| CCC(C(=O)NCc1ccncc1)N(c1ccccc1)S(C)(=O)=O (stereo unspecified) | -24.56% |
| O=C(Cn1c(=O)oc2ccccc21)N1Cc2cncnc2C1 | -8.946% |
| CC(NC(=O)NCCNc1cccc(F)c1C#N)c1cccs1 (stereo unspecified) | 10.58% |
| CN(Cc1cnn(C)c1)Cc1nc(CCc2ccccc2)no1 | 8.219% |
| CCOc1cccnc1C(=O)N1CC=C(c2ccc(O)cc2)CC1 | -4.198% |

| Compound | Percent Effect |
| --- | --- |
| O=C(CCSc1ccccc1F)NS(=O)(=O)c1ccc2c(c1)OCCO2 | -3.97% |
| O=C1NCCO[C@H]2CN(C(=O)Cc3csc4ccccc34)CC[C@@H]12 | 14.47% |
| Cc1nn(C)c(C)c1CN(C)c1nc(C2CC2)nc2c(C)nn(C)c12 | 9.92% |
| c1cnnc(NCC2CN(CC3CCOCC3)CCO2)c1 (stereo unspecified) | 103% |
| Cc1ccc(CN(C)C(C(=O)O)c2ccc3c(c2)OCO3)o1 (stereo unspecified) | 114% |
| Cc1ccc(N2CCCC(NCC(=O)Nc3cc(C)nn3C)C2)nn1 (stereo unspecified) | 95.11% |
| O=C(O)C(F)(F)F.O=C(O)C(F)(F)F.O=C(O)C(F)(F)F.c1ccc(CN2CCc3c(COCC4CC4)cncc3C2)nc1 | 97.89% |
| COc1ccccc1C(=O)NC[C@H]1COCc2nc3c(C)cccc3n21 | -7.945% |
| CCOc1ccc(CC(CNC(=O)c2occc2C)C(N)=O)cc1 (stereo unspecified) | -2.596% |
| CS(=O)(=O)N1CC2(CCN(C3CCCCC3)CC2)Cc2ccccc21 | 114.5% |
| CN(C)c1ccc(CCCNC(=O)NCC(O)c2cccs2)cc1 (stereo unspecified) | 15.76% |
| CC(=O)c1cc(Br)cc(F)c1OCC(=O)NC1CC1 | 100.7% |
| Cc1cnn(CCNCc2csc(-c3ccc(F)cc3)n2)c1 | 0.7899% |
| CNc1snc(C)c1C(=O)NC(C)CC(=O)c1cccs1 (stereo unspecified) | 87.28% |
| O=C(O)C(F)(F)F.c1csc(CN2Cc3nccn3CC(Cn3cncn3)C2)c1 (stereo unspecified) | 90.09% |
| CNc1cc(C2CN(Cc3cccnc3NC)CCO2)nc(C)n1 (stereo unspecified) | 96.43% |
| Cc1ccc(S(=O)(=O)NC(=O)c2cccc(OCC(N)=O)c2)s1 | -0.7122% |
| COc1c(C2CCCN2CC(=O)Nc2nc(C)cs2)c(C)nn1C (stereo unspecified) | -2.535% |
| Cc1ccc(C(=O)N2CCSCC2)cc1N1CCNC1=O | -1.525% |
| COCc1c(C(=O)N2CCCC(C(=O)c3ccccc3)C2)noc1C (stereo unspecified) | 18.29% |
| CCCNC(=O)CN1CCN(Cc2csc(C(C)(C)C)n2)CC1 | -11.65% |
| Cc1nc(Nc2cnccn2)cc(C2CCCN2)n1.Cl (stereo unspecified) | 92.06% |
